# Measurements published in PubChem BioAssay (Tox21).
# Several values for one entry are separate records, joined by “and”; a condition that tells them apart may be missing. Equal entries are not always repeated. Records with an inconclusive call do not appear. Where a call stands in place of a potency, no number is given. Activity calls are given as the source filed them. The call rests on the fitted dose curve; in most records, active means well fitted cell-killing curve with a large enough effect in the repeat runs; inconclusive means weak or mixed curves; inactive means no such curve, though single readings can be large or run the other way.
# Assay: qHTS assay to identify small molecule agonists of the peroxisome proliferator-activated receptor delta (PPARd) signaling pathway - cell viability counter screen (AID 743211); further: nearly all actives have a fitted effect of over 55% in size
# Details: PPARd-bla HEK293H viability, CellTiter-Glo luminescence, 17 h; series mostly up to 62.6 µM
# Text: U.S. Tox21 Program National Center for Advancing Translational Sciences [NCATS] NIH Chemical Genomics Center [NCGC] U.S. Environmental Protection Agency [EPA] National Institutes of Environmental Health Sciences [NIEHS] National Toxicology Program [NTP] U.S. Food and Drug Administration [FDA] Tox21 Assay Overview: The peroxisome proliferator-activated receptors (PPARs) are lipid-activated transcription factors of the nuclear receptor superfamily with three distinct subtypes namely PPAR alpha, PPAR delta (PPARd) and PPAR gamma. All these subtypes heterodimerizes with Retinoid X receptor (RXR) and have different physiological functions. […] To identify the compounds that activate PPAR-delta signaling, GeneBLAzer PPAR delta UAS-bla HEK293H cell line (Invitrogen, Carlsbad, CA, USA) containing a beta-lactamase reporter gene under the control of an Upstream Activator Sequence (UAS) was used to screen the Tox21 compound library. The cytotoxicity of the Tox21 compound library against the PPARd-bla cell line was tested in parallel by measuring the cell viability using CellTiter-Glo assay (Promega, Madison, WI) in the same wells.
# Tox21 Assay Protocol Summary: PPARd-bla cells were dispensed at 3000 cells/6uL/well in 1536-well black wall/clear bottom plates using a Multidrop Combi (Thermo Fisher Scientific, Waltham, MA) dispenser. After the assay plates were incubated at 37 C and 5% CO2 for 5 h, 23 nL of compounds dissolved in DMSO, positive controls or DMSO only was transferred to the assay plate by a Pintool station (Kalypsys, San Diego, CA). The assay plates were incubated at 37C for 17 h. After 1 uL of LiveBLAzerTM B/G FRET substrate was added using a Bioraptr Flying Reagent Dispenser (FRD) workstation (Beckman Coulter, Indianapolis, IN, USA), the plates were incubated at room temperature for 2 h, and fluorescence intensity was measured by an Envision plate reader (PerkinElmer, Shelton, CT). For cell viability readout that measures cytotoxicity, 3 ul/well of CellTiter-Glo reagent was added into the assay plates using a Bioraptr FRD. After 30 min incubation at room temperature, the luminescence intensity in the plates was measured using a ViewLux plate reader (PerkinElmer).
# Potency means the concentration at half of the fitted maximal effect.
row,Structure (SMILES),Potency
1,CC(C)(C)OOC(C)(C)CCC(C)(C)OOC(C)(C)C,inactive
2,CC(C)CCON=O,inactive
3,NNCCO,inactive
4,CCOP(=S)(OCC)SCSc1cc(Cl)ccc1Cl,inactive
5,O=C(O)CCCOc1ccc(Cl)cc1Cl,inactive
6,O=C1NC(=O)C(=O)C(=O)N1,inactive
7,O=C(N/N=C/c1ccc([N+](=O)[O-])o1)c1cc([N+](=O)[O-])cc([N+](=O)[O-])c1O,inactive
8,C[C@H]1[C@@H]2Cc3ccc(O)cc3[C@@]1(C)CCN2C,inactive
9,COC(=O)C1(O)c2ccccc2-c2ccccc21,inactive
10,CC(C)(C)NCC(O)c1cc(Cl)c(N)c(C(F)(F)F)c1 (stereo not given),inactive
11,Cc1ncc(C[n+]2csc(CCO)c2C)c(N)n1,inactive
12,O=C1c2ccccc2C(=O)N1SC(Cl)(Cl)Cl,38.3 µM (active) and 6.92 µM (active)
13,C[C@]12CC[C@H]3[C@@H](CCC4=CC(=O)CC[C@@H]43)[C@@H]1CC[C@@H]2OC(=O)CCc1ccccc1,inactive
14,CCCBr,inactive
15,CCCC1CCCCN1 (stereo not given),inactive
16,CCCC(C)(COC(N)=O)COC(=O)NC(C)C (stereo not given),inactive
17,CC(C)c1ccc(NC(=O)N(C)C)cc1,inactive
18,C=CC(=O)NC(C)(C)CC(C)=O,inactive
19,CCOC(=O)NC(O)C(Cl)(Cl)Cl (stereo not given),inactive
20,C[C@H]1O[C@H](OC2[C@@H](O)[C@@H](O)C(O)[C@H](O)[C@H]2O)[C@@H](N)C[C@@H]1N=C(N)C(=O)O (stereo not given in full),inactive

row,Structure (SMILES),Potency
1,C1CS1,inactive
2,CN(C)c1ccc(N=O)cc1,43.6 µM (active)
3,C=CCOCC1CO1 (stereo not given),inactive
4,Cc1ccc(N)c(C)c1,inactive
5,COc1cc(CC#N)cc(OC)c1OC,inactive
6,O=C(Cc1ccccc1)c1ccccc1,inactive
7,C=C(Cl)Cl,inactive
8,SCc1ccccc1,inactive
9,OCC1CO1 (stereo not given),inactive
10,CC(CC(C(N)=O)(c1ccccc1)c1ccccc1)N(C)C (stereo not given),inactive
11,C1CCNCC1,inactive
12,CCCCC1C(=O)NC(=O)N(C2CCCCC2)C1=O (stereo not given),inactive
13,CCc1cnc(C2=NC(C)(C(C)C)C(=O)N2)c(C(=O)O)c1 (stereo not given),inactive
14,Oc1cccc(Cl)c1,inactive
15,CNC(=O)Oc1cccc(N=CN(C)C)c1,inactive
16,CCC(C)Cl (stereo not given),inactive
17,O=C([O-])c1ccccn1.O=C([O-])c1ccccn1.O=C([O-])c1ccccn1.[Cr+3],inactive
18,COc1cc(C[C@@H](C)N)c(OC)cc1Br,62.8 µM (active)
19,CN(C)N,inactive
20,Nc1cccc2ccccc12,inactive
